Among the data in PubChem BioAssay AID1159572 (Broad Institute, 2015) are outcome values, retold here.

A short description of the experiment: Dd2 parasite growth inhibition in erythrocytes – SYBR Green, dry powder samples, set 4, dose response (AID 1159572).

Results with a measured potency or affinity are listed apart. Activity calls are given as the source filed them.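 The calls were made as follows: active = compounds whose fitted half-maximal growth inhibition concentration is at most twice their top tested dose; inconclusive = flat fit with 30 to 70% inhibition, or poor fit; inactive = the rest.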

Consider `COc1ccc2c3c([nH]c2c1)[C@H](CO)N(C(C)=O)CC31CCN(C(=O)Nc2c(C)noc2C)CC1`, for which the call was inactive.
